The text below walks through data of the supplement of paper PMC11732987, “Enantioselective OTUD7B fragment discovery through chemoproteomics screening and high-throughput optimisation” (Communications Chemistry, 2025).

Experiment in all cases: log2 ratio of Biotin-Ahx-Ub-VS probe labelling (fragment/DMSO); higher = less target engagement (more negative = stronger competition), active = hit call of the paper (q ≤ 0.05, log2 ratio ≤ -1)
Common to all, as to conditions: compound concentration: 200 uM; treatment time: 3 h

The target in one test is T1, OTUD6B (UniProt Q8N6M0).
T1 sequence (whole entry): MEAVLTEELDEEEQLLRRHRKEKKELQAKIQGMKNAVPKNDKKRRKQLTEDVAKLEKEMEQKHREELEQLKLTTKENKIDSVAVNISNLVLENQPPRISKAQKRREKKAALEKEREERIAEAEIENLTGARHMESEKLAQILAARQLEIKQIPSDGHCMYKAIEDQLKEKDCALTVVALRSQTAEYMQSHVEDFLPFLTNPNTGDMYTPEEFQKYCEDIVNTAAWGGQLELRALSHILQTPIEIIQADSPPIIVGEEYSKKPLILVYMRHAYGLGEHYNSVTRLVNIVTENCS
Summed up: (§1)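 Using Biotin-Ahx-Ub-VS at 0.5 µM final for 1 h, DUBs were labelled in HEK293T lysate (495 µg per sample) that had first been treated in triplicate with fragment at 200 µM or vehicle for 3 h. NeutrAvidin enrichment, LysC and trypsin digestion and diaPASEF LC-MS/MS followed. Spectronaut label-free quantities were global-median-normalised. Values are average log2 fragment/vehicle ratios by unpaired t-test, using proteins with ≥2 unique peptides.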

In the next test the target is T2, OTUD7B (UniProt Q6GQQ9).
T2 sequence (whole entry): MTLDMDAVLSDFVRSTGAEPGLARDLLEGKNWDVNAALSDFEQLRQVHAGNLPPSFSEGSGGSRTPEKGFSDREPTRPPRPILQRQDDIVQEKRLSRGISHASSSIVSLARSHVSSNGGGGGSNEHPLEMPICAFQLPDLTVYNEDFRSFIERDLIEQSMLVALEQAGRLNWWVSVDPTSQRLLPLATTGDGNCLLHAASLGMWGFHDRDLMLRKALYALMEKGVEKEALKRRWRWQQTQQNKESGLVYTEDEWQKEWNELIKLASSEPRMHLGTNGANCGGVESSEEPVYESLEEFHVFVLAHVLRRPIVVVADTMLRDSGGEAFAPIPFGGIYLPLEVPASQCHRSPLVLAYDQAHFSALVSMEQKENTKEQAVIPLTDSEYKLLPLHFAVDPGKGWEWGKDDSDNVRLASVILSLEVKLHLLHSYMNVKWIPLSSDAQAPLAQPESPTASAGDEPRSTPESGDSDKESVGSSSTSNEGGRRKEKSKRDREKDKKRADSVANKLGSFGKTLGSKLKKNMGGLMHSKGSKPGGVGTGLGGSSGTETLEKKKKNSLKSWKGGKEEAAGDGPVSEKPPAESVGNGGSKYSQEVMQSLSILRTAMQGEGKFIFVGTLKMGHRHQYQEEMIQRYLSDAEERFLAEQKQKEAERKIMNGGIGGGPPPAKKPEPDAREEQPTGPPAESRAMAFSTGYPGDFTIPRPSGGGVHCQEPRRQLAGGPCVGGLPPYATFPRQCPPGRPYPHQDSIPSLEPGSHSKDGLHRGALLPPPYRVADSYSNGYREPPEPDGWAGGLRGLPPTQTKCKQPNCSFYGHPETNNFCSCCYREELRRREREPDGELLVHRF
Summed up: as §1

A further test has as its target PRPF8 (UniProt Q6P2Q9). Summed up: as §1
In the next test the target is T3, PSMD7 (UniProt P51665).
T3 sequence (whole entry): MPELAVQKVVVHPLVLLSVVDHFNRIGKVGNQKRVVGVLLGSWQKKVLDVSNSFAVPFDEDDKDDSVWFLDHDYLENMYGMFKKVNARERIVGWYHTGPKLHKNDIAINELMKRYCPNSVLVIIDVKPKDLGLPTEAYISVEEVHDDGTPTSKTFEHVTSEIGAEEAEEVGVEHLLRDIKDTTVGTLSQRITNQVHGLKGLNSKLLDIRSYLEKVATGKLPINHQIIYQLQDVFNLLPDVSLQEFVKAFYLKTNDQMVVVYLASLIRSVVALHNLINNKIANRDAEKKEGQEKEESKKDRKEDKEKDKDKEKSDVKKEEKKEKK
Summed up: as §1

For the next test, the target named is UCHL1 (UniProt P09936). Summed up: as §1
Sequence of UCHL1 (P09936 whole entry, looked up): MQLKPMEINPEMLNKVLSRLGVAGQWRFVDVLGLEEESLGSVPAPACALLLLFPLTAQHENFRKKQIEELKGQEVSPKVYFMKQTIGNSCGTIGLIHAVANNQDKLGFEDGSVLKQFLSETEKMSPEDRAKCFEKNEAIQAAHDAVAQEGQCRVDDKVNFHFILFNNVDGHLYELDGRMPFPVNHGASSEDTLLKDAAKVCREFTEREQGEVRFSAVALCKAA
In another test the target is T4, UCHL3 (UniProt P15374).
T4 sequence (whole entry): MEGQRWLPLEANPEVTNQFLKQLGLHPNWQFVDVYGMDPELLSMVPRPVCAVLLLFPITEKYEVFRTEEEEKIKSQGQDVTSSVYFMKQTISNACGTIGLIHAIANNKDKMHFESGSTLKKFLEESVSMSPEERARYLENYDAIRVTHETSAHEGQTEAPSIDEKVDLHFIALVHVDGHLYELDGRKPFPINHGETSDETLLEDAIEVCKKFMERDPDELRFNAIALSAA
Summed up:
as §1

The target of another test is T5, UCHL5 (UniProt Q9Y5K5).
T5 sequence (whole entry): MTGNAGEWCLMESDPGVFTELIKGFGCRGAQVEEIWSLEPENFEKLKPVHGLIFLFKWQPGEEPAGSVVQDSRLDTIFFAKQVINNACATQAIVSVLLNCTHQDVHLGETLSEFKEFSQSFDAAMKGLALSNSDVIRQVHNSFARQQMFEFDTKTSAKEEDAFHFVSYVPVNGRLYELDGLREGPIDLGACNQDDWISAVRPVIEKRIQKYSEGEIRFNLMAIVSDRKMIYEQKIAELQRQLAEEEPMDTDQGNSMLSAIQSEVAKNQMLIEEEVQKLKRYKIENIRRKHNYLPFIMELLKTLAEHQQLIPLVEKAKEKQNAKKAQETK
Summed up: as §1

The target in a further test is USP10 (UniProt Q14694). Summed up: as §1
Sequence of USP10 (Q14694 whole entry): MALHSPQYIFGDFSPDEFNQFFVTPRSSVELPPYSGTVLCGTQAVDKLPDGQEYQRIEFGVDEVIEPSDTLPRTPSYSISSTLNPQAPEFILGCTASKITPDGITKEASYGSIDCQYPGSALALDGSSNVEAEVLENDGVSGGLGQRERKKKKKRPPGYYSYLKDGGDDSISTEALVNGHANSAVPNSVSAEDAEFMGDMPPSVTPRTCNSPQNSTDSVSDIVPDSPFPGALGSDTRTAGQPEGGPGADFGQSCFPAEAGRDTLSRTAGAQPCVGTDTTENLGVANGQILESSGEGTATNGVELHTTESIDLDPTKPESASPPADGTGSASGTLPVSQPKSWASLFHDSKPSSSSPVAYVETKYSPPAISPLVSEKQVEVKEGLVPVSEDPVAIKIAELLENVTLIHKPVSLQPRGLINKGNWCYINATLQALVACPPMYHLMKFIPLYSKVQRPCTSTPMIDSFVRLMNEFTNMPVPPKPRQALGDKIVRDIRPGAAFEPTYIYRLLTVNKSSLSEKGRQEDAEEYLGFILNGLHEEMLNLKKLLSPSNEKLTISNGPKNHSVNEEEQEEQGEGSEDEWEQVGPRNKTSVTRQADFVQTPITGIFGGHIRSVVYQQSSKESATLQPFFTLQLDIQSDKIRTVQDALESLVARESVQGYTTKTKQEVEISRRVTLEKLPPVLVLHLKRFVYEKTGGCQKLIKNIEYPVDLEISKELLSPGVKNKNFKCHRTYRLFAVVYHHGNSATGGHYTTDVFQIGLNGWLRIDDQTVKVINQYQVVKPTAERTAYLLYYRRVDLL
For the next test, the target named is T6, USP15 (UniProt Q9Y4E8).
T6 sequence (whole entry): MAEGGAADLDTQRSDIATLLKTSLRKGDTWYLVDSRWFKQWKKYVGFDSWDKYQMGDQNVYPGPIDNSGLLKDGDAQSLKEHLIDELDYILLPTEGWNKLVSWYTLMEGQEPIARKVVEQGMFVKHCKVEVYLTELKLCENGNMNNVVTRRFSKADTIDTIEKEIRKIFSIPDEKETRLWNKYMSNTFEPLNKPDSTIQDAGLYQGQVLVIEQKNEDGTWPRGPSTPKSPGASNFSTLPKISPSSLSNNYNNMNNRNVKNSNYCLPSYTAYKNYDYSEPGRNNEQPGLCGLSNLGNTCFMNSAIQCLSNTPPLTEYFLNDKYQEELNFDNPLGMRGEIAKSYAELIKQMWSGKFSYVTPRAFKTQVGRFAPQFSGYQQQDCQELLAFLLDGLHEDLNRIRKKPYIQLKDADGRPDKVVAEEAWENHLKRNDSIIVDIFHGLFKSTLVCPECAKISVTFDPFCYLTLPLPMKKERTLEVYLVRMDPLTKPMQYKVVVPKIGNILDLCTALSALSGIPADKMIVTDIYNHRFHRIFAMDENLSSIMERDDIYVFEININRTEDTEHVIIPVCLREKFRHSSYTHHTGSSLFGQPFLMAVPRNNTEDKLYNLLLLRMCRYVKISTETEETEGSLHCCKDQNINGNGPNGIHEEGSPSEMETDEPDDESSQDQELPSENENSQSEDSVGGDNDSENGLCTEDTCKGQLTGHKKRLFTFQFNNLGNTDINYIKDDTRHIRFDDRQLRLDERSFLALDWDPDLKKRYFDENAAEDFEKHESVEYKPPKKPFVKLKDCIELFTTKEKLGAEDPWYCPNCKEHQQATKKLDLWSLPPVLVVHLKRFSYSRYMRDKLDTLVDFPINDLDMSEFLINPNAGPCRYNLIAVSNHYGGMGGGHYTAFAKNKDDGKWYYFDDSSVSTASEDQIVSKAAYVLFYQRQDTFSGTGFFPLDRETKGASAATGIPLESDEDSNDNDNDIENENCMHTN
Summed up: as §1

For a further test, the target named is USP16 (UniProt Q9Y5T5). Summed up:
as §1

A number with no mark means an inactive call.

Sequence of USP16 (Q9Y5T5 whole entry, looked up): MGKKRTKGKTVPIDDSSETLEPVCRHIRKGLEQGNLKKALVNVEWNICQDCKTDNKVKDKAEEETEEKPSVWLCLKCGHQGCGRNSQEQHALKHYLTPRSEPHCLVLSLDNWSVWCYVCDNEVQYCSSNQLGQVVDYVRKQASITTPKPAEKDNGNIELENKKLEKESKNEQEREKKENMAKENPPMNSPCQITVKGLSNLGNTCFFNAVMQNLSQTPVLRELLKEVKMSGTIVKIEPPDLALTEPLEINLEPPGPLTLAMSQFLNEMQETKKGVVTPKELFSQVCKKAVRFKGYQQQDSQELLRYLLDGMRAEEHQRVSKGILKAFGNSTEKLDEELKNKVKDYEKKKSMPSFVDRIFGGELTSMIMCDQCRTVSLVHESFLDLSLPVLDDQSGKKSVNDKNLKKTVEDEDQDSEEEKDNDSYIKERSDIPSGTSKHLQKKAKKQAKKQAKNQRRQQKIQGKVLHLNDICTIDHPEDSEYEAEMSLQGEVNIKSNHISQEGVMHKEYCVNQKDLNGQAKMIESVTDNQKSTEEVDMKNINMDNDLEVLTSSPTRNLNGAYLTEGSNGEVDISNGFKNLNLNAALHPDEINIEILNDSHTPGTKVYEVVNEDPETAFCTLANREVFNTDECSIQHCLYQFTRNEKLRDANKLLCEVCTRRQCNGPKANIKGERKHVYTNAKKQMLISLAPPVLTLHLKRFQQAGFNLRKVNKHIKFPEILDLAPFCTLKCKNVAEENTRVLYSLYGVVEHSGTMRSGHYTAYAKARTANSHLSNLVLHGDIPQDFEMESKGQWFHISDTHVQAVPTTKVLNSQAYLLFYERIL

For `Cc1cc(Cl)ccc1NC(=O)CCl`, the “log2 ratio of Biotin-Ahx-Ub-VS probe labelling” value with OTUD6B was -0.0452; with OTUD7B, -0.649; with PRPF8 it was 0.192; with PSMD7, 0.0336; with UCHL1, -1.46 (active); with UCHL3, 0.0619. Also, the “log2 ratio of Biotin-Ahx-Ub-VS probe labelling” value with UCHL5 was -0.109; with USP10, -0.132; with USP15, -0.218; in the test with USP16, -0.157.
